# Source: article PMC4552634, “A New Set of Chemical Starting Points with Plasmodium falciparum Transmission-Blocking Potential for Antimalarial Drug Discovery” (PLoS ONE, 2015)
# Screen size: about 13,000 compounds; about 3,200 (25%) showed an effect of 50% or more. This is one part of the list.
# Test system: P. falciparum stage V gametocytes
# Design: BacTiter-Glo ATP luminescence viability of purified stage V gametocytes in 384-well plates, per cent inhibition versus DMSO
# Settings: 48 h, 5 µM; inhibitor
row,SMILES,% Inhibition [%]
1,Cc1[nH]c(C)c(-c2ccc(-c3ccc(Cl)cc3)nc2)c(=O)c1Br [TCMDC-136159],67.06
2,c1cc(CNCCc2ccncc2)cc(-c2csc(-c3nc4ccccc4[nH]3)c2)c1 [TCMDC-132841],-33.89
3,CCC[C@@H]([C@@H](CC1CCCCC1)C(=O)N[C@H](C(=O)Nc1nccs1)[C@H](C)O)N(O)C=O [TCMDC-138142],-26.13
4,O=C(NCCNc1ccnc(Nc2ccc(F)cc2)n1)Nc1ccccc1F [TCMDC-133640],-0.7257
5,COc1ccc(-c2cc(-c3nc4ccc(C(=O)N5CCOCC5)cc4[nH]3)c(=O)n(C)c2)cc1OC [TCMDC-135055],52.78
6,COc1ccc(C2C(C(=O)OC3CCCC3)=C(C)NC3=C2C(=O)CCC3)cc1Br (stereo not drawn) [TCMDC-124211],-24.26
7,c1ccc(-c2cc(NCCCCNc3cc(-c4ccccc4)nc4ccccc34)c3ccccc3n2)cc1 [TCMDC-137738],98.03
8,CCCOc1cc2c(cc1OCCC)C(C=Cc1ccc(Cl)cc1Cl)=NC(C)C2.Cl (stereo not drawn) [TCMDC-137448],86.79
9,Cc1cccc2nc(-c3ccc(-c4cccc(CNCC5CCCO5)c4)s3)[nH]c12.O=C(O)C(F)(F)F (stereo not drawn) [TCMDC-133094],10.18
10,O=C(Nc1cccc(-c2ccc(-c3nc4ccc(F)cc4[nH]3)cc2)c1)Nc1ccc(Cl)c(Cl)c1 [TCMDC-133280],-66.79
11,COC(=O)c1c(C#N)c(OC)cc(O)c1CSC[C@H](Nc1nc(-c2ccc([N+](=O)[O-])cc2)cs1)C(=O)NCCN1CCCCC1 [TCMDC-138651],-15.18
12,COc1ccc(-c2cccc(NC(=O)c3ccc(C#N)cc3)c2)cc1CN(C)CCN(C)C [TCMDC-133341],14.59
13,O=C(Nc1ccc(Cl)cc1C(=O)Nc1ccncc1)c1ccc(Cl)cc1Cl [TCMDC-125853],59.79
14,CCc1cn2c3c(cc(C(=O)N[C@@H](Cc4ccccc4)[C@H](O)CNC(C)(C)CCCC(C)C)cc13)N(C)S(=O)(=O)C2 [TCMDC-135400],80.58
15,c1ccc(CNCc2cccc(-c3csc(-c4nc5ccccc5[nH]4)c3)c2)cc1 [TCMDC-132715],-5.062
16,CCCCCCN1CCC(NCc2ccc(CN(C)C)cc2)CC1 [TCMDC-141662],16.26
17,CN1CCC(N2CCN(CCOc3cc(NC(=O)/C=C/c4ccccc4Cl)ccc3Br)CC2)CC1 [TCMDC-140962],101
18,N#Cc1ccc(Cn2ccc3c4c(N)nc(N)nc4ccc32)cc1 [TCMDC-137820],103.8
19,COc1ccc2ncc(F)c(CCN3CCC(NCc4cc(OC)c5c(c4)OCCO5)CC3)c2n1 [TCMDC-135509],17.67
20,C[C@@]12C[C@@H](Nc3nc(NCCc4ccc(O)cc4)nc(N4CCNCC4)n3)C[C@@H](C1)c1cccc(Cl)c1O2 [TCMDC-134047],-6.304
21,CCN(CC)CCNc1nccc(N(C)c2ccc(NC(=O)Nc3cc(C(F)(F)F)ccc3F)cc2)n1 [TCMDC-141632],74.5
22,OC(CNC1CCCCC1)c1ccc(Cl)c(Cl)c1 (stereo not drawn) [TCMDC-123990],75.22

row,SMILES,% Inhibition [%]
1,N#CN1CC[C@@H](OC(=O)N[C@@H]2C[C@H]2c2ccccc2)C1 [TCMDC-133724],29.13
2,COc1cc(C(=O)N2CCN(C(C)C)CC2)ccc1CN(C)CCCN1CCN(c2cccc(Cl)c2Cl)CC1 [TCMDC-136519],106.1
3,c1cc2nc(CCCCCc3nc4ccc(C5=N[C@@H]6CCCC[C@@H]6N5)cc4[nH]3)[nH]c2cc1C1=N[C@@H]2CCCC[C@@H]2N1 [TCMDC-137237],-19.86
4,CN1CC=C(c2c[nH]c3ccc(-c4ccccc4)cc23)CC1 [TCMDC-138962],-5.151
5,CC(C)C[C@@H](C(=O)Nc1ccc(Cc2ccc(NC(=O)[C@H](CC(C)C)N(C)C(=O)OC(C)(C)C)cc2)cc1)N(C)C(=O)OC(C)(C)C [TCMDC-131871],6.615
6,NC(N)=NC(=O)Nc1cc(Cl)c(Cl)c(Br)c1 [TCMDC-137463],-17.34
7,COc1ccc2nccc([C@@H](O)CN3CCC(NCc4ccc5c(c4)N(C)C(=O)CO5)CC3)c2c1 [TCMDC-141093],-7.365
8,Cc1ccc(C)c(CC(=O)N2CCC(n3c(C)nc4ccc(F)cc43)CC2)c1 [TCMDC-124790],89.97
9,O=C(Nc1ccc(Cl)cc1)Nc1ccc(OCC(O)CN2CCCCC2)cc1 (stereo not drawn) [TCMDC-123519],4.072
10,CCOc1c(C)cc(C(F)(F)F)cc1CNCCCNc1cc(=O)c2ccccc2[nH]1 [TCMDC-141046],-34.36
11,CN(CCNCc1ccc(-c2cccc(-c3nc4ccccc4[nH]3)c2)cc1)S(C)(=O)=O.O=C(O)C(F)(F)F [TCMDC-132561],23.76
12,Cc1cc(N[C@@H](CC(C)C)C(=O)Nc2ccccc2)nc(NCc2ccccc2C)n1 [TCMDC-134912],-40.4
13,COc1ccc(O)c(C(=O)c2cc(C(=O)NC3CCCCC3)c(=O)n(C3CCCCC3)c2)c1 [TCMDC-124510],4.971
14,O=C(Nc1ccc(CN2CCOCC2)cc1)c1ccc(-c2ccc(Br)cc2)o1 [TCMDC-123781],-11.97
15,CN1C(=O)[C@H](NC(=O)[C@@H](Cc2ccccc2)NC(=S)Nc2ccccc2)N=C(c2ccccc2)c2ccccc21 [TCMDC-132115],12.99
16,O=c1[nH]c(Cc2ccccc2)nc2ccc(Cl)cc12 [TCMDC-123986],41.17
17,O=C(Nc1ccccc1)Nc1cccc(-c2ccc(-c3nc4ccc(C(F)(F)F)cc4[nH]3)cc2)c1 [TCMDC-133151],-20.54
18,COc1ccc(OC)c(NC(=O)CSc2nc(-c3ccccc3Cl)ns2)c1 [TCMDC-124547],60.03
19,O=C(CSc1nccn1Cc1ccco1)Nc1cc(C(F)(F)F)ccc1Cl [TCMDC-125134],10.58
20,N#Cc1cc(C(=O)c2cc(Cl)ccc2O)cn(-c2cccc(C(F)(F)F)c2)c1=O [TCMDC-124543],16.34
21,O=C(NC1CCC(CN2CCC(c3c[nH]c4ccccc34)CC2)CC1)c1cc(-c2cccc(Cl)c2)n(-c2ccc(Cl)cc2Cl)n1 (stereo not drawn) [TCMDC-140353],-7.21
22,CCOc1cc2ncnc(Nc3ccc(OCc4ccccc4OC)c(OC)c3)c2cc1OCC [TCMDC-131912],-29.04

row,SMILES,% Inhibition [%]
1,COc1ccc(NS(=O)(=O)c2ccc(C(=O)Nc3ccc(C(F)(F)F)cc3)cc2)cc1N1CCN(CC2CC2)CC1 [TCMDC-141778],-16.52
2,CC(=O)Nc1ccc(CN2CCc3ccc(NS(=O)(=O)c4cccc(OCc5ccc(Cl)cc5)c4)cc3CC2)s1 [TCMDC-132327],4.938
3,O=C(Nc1ccc(Cl)c(C(F)(F)F)c1)Nc1ccc(Cl)c(C(F)(F)F)c1 [TCMDC-137559],-42.31
4,CCOCn1c(-c2ccccc2)cc2c3c(N)nc(N)nc3ccc21 [TCMDC-137979],108.5
5,O=C(NCc1cccc(F)c1)Nc1ccc(-c2ccc(-c3nc4ccc(C(F)(F)F)cc4[nH]3)cc2)cc1 [TCMDC-133287],-9.31
6,COc1ccc(CCCON2C(N)=NC(N)=NC2(C)C)cc1 [TCMDC-131693],15.23
7,CN1CCCN(Cc2cccc(-c3cccc(NS(=O)(=O)c4cccc5cccnc45)c3)c2)CC1 [TCMDC-136482],22.96
8,CCCc1cc(NCC)nc(Nc2ccc(F)cc2)n1 [TCMDC-134011],18.21
9,O=C(/C=C/c1ccsc1)N1CCC(CCN2CCC(c3c[nH]c4ccccc34)CC2)CC1 [TCMDC-140263],102.1
10,CC(C)(C)c1ccc2nc(-c3ccc(C(=O)NCc4cccc(C(F)(F)F)c4)cc3)[nH]c2c1 [TCMDC-140454],18.91
11,COc1cccc2cc(C(=O)N[C@@H](CC(C)C)C(=O)N[C@H](/C=N/NC(=O)Cc3cccnc3)CCc3ccccc3)oc12 [TCMDC-135634],-9.897
12,CCCCNCCOc1ccc(-c2nc(-c3ccccc3)c(-c3ccccc3)[nH]2)cc1 [TCMDC-138053],74.26
13,CC(C)c1ccc(NC(=O)N[C@H]2CCN(CCCCCNC(=O)/C=C/c3ccc(Cl)c(Cl)c3)C2)cc1 [TCMDC-139510],104.6
14,CCC(C)CN1CCC(N(C)c2cc(NC(=O)c3cccc(C)c3)ccn2)CC1 (stereo not drawn) [TCMDC-134950],-9.268
15,CC1CCCN(S(=O)(=O)c2cc(Br)cc3c2N(C(=O)C2CC2)CC3)C1 (stereo not drawn) [TCMDC-123872],16.45
16,O=C(NC1CCN(c2ccnc3cc(Cl)ccc23)C1)c1ccc(F)cc1F (stereo not drawn) [TCMDC-133659],10.53
17,COc1cc(CNCCCNc2nc3ncccc3[nH]2)c2[nH]cc(Br)c2c1 [TCMDC-140259],-28.64
18,O=C(Nc1ccccc1O)c1ccc(Oc2cccc(C(=O)Nc3ccccc3O)c2)cc1 [TCMDC-125220],-89.02
19,CS(=O)(=O)c1ccc(CCNCc2ccc(-c3ccc(CNC4CCN(Cc5ccccc5)CC4)cc3)nc2)cc1 [TCMDC-141614],33.12
20,COc1ccc2nccc([C@@H](O)CN3CCC(NCc4cc5ccccc5cn4)CC3)c2n1 [TCMDC-140714],12.93
21,N#Cc1cccc(Nc2nccc(Nc3ccc(Oc4ccccc4)cc3)n2)c1 [TCMDC-138558],-36.77
22,CCCNCc1ccc(-c2ccc(CN(CCOC)C(=O)CCCOCc3ccccc3)cc2)nc1 [TCMDC-141543],33.78
